Results from PubChem BioAssay AID1159580 (chemical genetic matrix, 2015).
The whole screen tested about 5,500 compounds, of which about 2,000 (36%) were called active. About 18% were inconclusive and are not listed. Cut-off read from the data, not from the text of the source: active = normalized growth mostly below about 0.91 (no sharp cut-off); inconclusive = no clear call, values can overlap the other calls; inactive = mostly above about 0.92. The list shows a part of the results.

Test: chemical genetic growth profiling, strain panel (AID 1159580);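 note: tested at 20 µM; growth read once vehicle control cultures reached saturation at 30 °C; 1 = growth at the plate median or of vehicle wells; lower values mean less growth of the strain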
Details: growth OD
[1] = S. cerevisiae deletion strains, locus YDL101C, strain DUN1, hits give low values
[2] = S. cerevisiae deletion strains, locus YHR030C, strain SLT2, hits give low values

Measured: normalized growth

CCOC(=O)NC(=S)Nc1ccc(C(C)(C)C)cc1NC(=S)NC(=O)OCC
inactive: S. cerevisiae deletion strains, locus YAR019C, strain CDC15, hits give low values 0.986 | S. cerevisiae deletion strains, locus YBL105C, strain PKC1, hits give low values 0.985 | S. cerevisiae deletion strains, locus YBR135W, strain CKS1, hits give low values 0.98 | S. cerevisiae deletion strains, locus YBR136W, strain MEC1, hits give low values 0.979 | S. cerevisiae deletion strains, locus YBR160W, strain CDC28, hits give low values 0.991 | S. cerevisiae deletion strains, locus YDL017W, strain CDC7, hits give low values 0.989 | S. cerevisiae deletion strains, locus YDL028C, strain MPS1, hits give low values 0.979 | [1] 0.982 | S. cerevisiae deletion strains, locus YDL108W, strain KIN28, hits give low values 0.985 | S. cerevisiae deletion strains, locus YDL132W, strain cdc53, hits give low values 0.983 | S. cerevisiae deletion strains, locus YDL214C, strain PRR2, hits give low values 0.94 | S. cerevisiae deletion strains, locus YDR052C, strain DBF4, hits give low values 0.982 | S. cerevisiae deletion strains, locus YDR054C, strain cdc34, hits give low values 0.983 | S. cerevisiae deletion strains, locus YDR226W, strain ADK1, hits give low values 0.988 | S. cerevisiae deletion strains, locus YDR477W, strain SNF1, hits give low values 0.921 | S. cerevisiae deletion strains, locus YER123W, strain YCK3, hits give low values 0.879 | S. cerevisiae deletion strains, locus YER133W, strain GLC7, hits give low values 0.934 | S. cerevisiae deletion strains, locus YFL009W, strain cdc4, hits give low values 0.974 | S. cerevisiae deletion strains, locus YFL029C, strain CAK1, hits give low values 0.985 | S. cerevisiae deletion strains, locus YFR003C, strain YPI1, hits give low values 0.986 | S. cerevisiae deletion strains, locus YFR019W, strain FAB1, hits give low values 0.922 | S. cerevisiae deletion strains, locus YFR028C, strain CDC14, hits give low values 0.986 | S. cerevisiae deletion strains, locus YGR040W, strain KSS1, hits give low values 0.923 | S. cerevisiae deletion strains, locus YGR052W, strain FMP48, hits give low values 1.04 | S. cerevisiae deletion strains, locus YGR092W, strain DBF2, hits give low values 0.572 | [2] 1.08 | S. cerevisiae deletion strains, locus YHR079C, strain IRE1, hits give low values 0.985 | S. cerevisiae deletion strains, locus YHR082C, strain KSP1, hits give low values 1.05 | S. cerevisiae deletion strains, locus YHR205W, strain SCH9, hits give low values 0.985 | S. cerevisiae deletion strains, locus YIL147C, strain SLN1, hits give low values 0.978 | S. cerevisiae deletion strains, locus YJL095W, strain BCK1, hits give low values 0.995 | S. cerevisiae deletion strains, locus YJL128C, strain PBS2, hits give low values 0.944 | S. cerevisiae deletion strains, locus YJL157C, strain FAR1, hits give low values 0.911 | S. cerevisiae deletion strains, locus YJR016C, strain ILV3, hits give low values 0.981 | S. cerevisiae deletion strains, locus YJR066W, strain TOR1 (second series), hits give low values 0.778 | S. cerevisiae deletion strains, locus YJR066W, strain TOR1, hits give low values 1.06 | S. cerevisiae deletion strains, locus YKL048C, strain ELM1, hits give low values 0.928 | S. cerevisiae deletion strains, locus YKL067W, strain YNK1, hits give low values 0.932 | S. cerevisiae deletion strains, locus YKL101W, strain HSL1, hits give low values 0.961 | S. cerevisiae deletion strains, locus YKL193C, strain SDS22, hits give low values 0.987 | S. cerevisiae deletion strains, locus YKL203C, strain TOR2, hits give low values 0.989 | S. cerevisiae deletion strains, locus YLR113W, strain HOG1, hits give low values 1.02 | S. cerevisiae deletion strains, locus YLR133W, strain CKI1, hits give low values 0.948 | S. cerevisiae deletion strains, locus YLR403W, strain SFP1, hits give low values 0.91 | S. cerevisiae deletion strains, locus YML070W, strain DAK1, hits give low values 0.925 | S. cerevisiae deletion strains, locus YMR001C, strain CDC5, hits give low values 0.985 | S. cerevisiae deletion strains, locus YMR205C, strain PFK2 (second series), hits give low values 0.924 | S. cerevisiae deletion strains, locus YMR277W, strain FCP1, hits give low values 0.981 | S. cerevisiae deletion strains, locus YNL006W, strain LST8, hits give low values 0.98 | S. cerevisiae deletion strains, locus YNL020C, strain ARK1, hits give low values 0.928 | S. cerevisiae deletion strains, locus YNL161W, strain CBK1, hits give low values 0.986 | S. cerevisiae deletion strains, locus YNL183C, strain NPR1, hits give low values 1.06 | S. cerevisiae deletion strains, locus YNL207W, strain RIO2, hits give low values 0.981 | S. cerevisiae deletion strains, locus YNL222W, strain SSU72, hits give low values 0.98 | S. cerevisiae deletion strains, locus YNL307C, strain MCK1 (second series), hits give low values 0.926 | S. cerevisiae deletion strains, locus YOL078W, strain AVO1, hits give low values 0.979 | S. cerevisiae deletion strains, locus YOL136C, strain PFK27, hits give low values 0.931 | S. cerevisiae deletion strains, locus YOR061W, strain CKA2, hits give low values 0.712 | S. cerevisiae deletion strains, locus YOR119C, strain RIO1, hits give low values 0.959 | S. cerevisiae deletion strains, locus YOR231W, strain MKK1, hits give low values 0.997 | S. cerevisiae deletion strains, locus YOR329C, strain SCD5, hits give low values 0.983 | S. cerevisiae deletion strains, locus YPL031C, strain PHO85, hits give low values 0.93 | S. cerevisiae deletion strains, locus YPL153C, strain RAD53, hits give low values 0.897 | S. cerevisiae deletion strains, locus YPL204W, strain HRR25, hits give low values 0.924 | S. cerevisiae deletion strains, locus YPL209C, strain IPL1, hits give low values 0.989 | S. cerevisiae deletion strains, locus YPL256C, strain CLN2, hits give low values 1.04 | S. cerevisiae deletion strains, locus YPR025C, strain CCL1, hits give low values 0.986 | S. cerevisiae deletion strains, locus YPR106W, strain ISR1, hits give low values 0.986 | S. cerevisiae deletion strains, locus YPR111W, strain DBF20, hits give low values 0.978 | S. cerevisiae deletion strains, strain NNK1, hits give low values 0.981 | S. cerevisiae deletion strains, strain TSCII, hits give low values 0.985

COc1ccccc1NC(=S)NCCC(=O)O
inactive: S. cerevisiae deletion strains, locus YAL013W, strain DEP1, hits give low values 1.01 | S. cerevisiae deletion strains, locus YBR229C, strain ROT2, hits give low values 1 | S. cerevisiae deletion strains, locus YCL061C, strain MRC1, hits give low values 1 | [1] 0.985 | S. cerevisiae deletion strains, locus YDR150W, strain NUM1, hits give low values 0.955 | S. cerevisiae deletion strains, locus YEL061C, strain CIN8, hits give low values 0.991 | S. cerevisiae deletion strains, locus YGR078C, strain PAC10, hits give low values 0.995 | [2] 1.03 | S. cerevisiae deletion strains, locus YHR087W, strain rtc3, hits give low values 0.986 | S. cerevisiae deletion strains, locus YJL187C, strain SWE1, hits give low values 1.01 | S. cerevisiae deletion strains, locus YJR075W, strain HOC1, hits give low values 1.03 | S. cerevisiae deletion strains, locus YLR039C, strain RIC1, hits give low values 1.03 | S. cerevisiae deletion strains, locus YLR058C, strain SHM2 (second series), hits give low values 1.01 | S. cerevisiae deletion strains, locus YLR085C, strain ARP6, hits give low values 1.03 | S. cerevisiae deletion strains, locus YLR262C, strain YPT6, hits give low values 1.02 | S. cerevisiae deletion strains, locus YML094W, strain GIM5, hits give low values 0.963 | S. cerevisiae deletion strains, locus YMR219W, strain ESC1, hits give low values 1.01 | S. cerevisiae deletion strains, locus YMR263W, strain SAP30, hits give low values 0.989 | S. cerevisiae deletion strains, locus YNL153C, strain GIM3, hits give low values 0.996 | S. cerevisiae deletion strains, locus YNL298W, strain CLA4 (second series), hits give low values 1.02 | S. cerevisiae deletion strains, locus YNL322C, strain KRE1, hits give low values 0.999 | S. cerevisiae deletion strains, locus YNR030W, strain Alg12, hits give low values 1.01 | S. cerevisiae deletion strains, locus YPL055C, strain LGE1, hits give low values 0.919 | S. cerevisiae deletion strains, locus YPL241C, strain CIN2, hits give low values 1.07 | S. cerevisiae deletion strains, locus YPR135W, strain CTF4, hits give low values 0.984 | S. cerevisiae strains, strain wild type, hits give low values 1.01
